Measurements as given in PubChem BioAssay (NCATS).
Inconclusive results are not listed. Where a call stands in place of a potency, no number is given. Calls of active or inactive are those of the source. Calls follow the shape of the dose curve; as a rule, active = well fitted curve in the direction sought with a large enough effect; inconclusive = small, poorly fitted or top-dose-only effect, or another doubt; inactive = no such curve, though single readings can be large; an effect the other way counts as inactive or inconclusive.

target: Calcium and integrin-binding protein 1 (Homo sapiens) (UniProt Q99828); assay: Validation qHTS for Identification of Calcium Integrin Binding protein 1 (CIB1) Competitor (AID 1508618); settings: CIB1-GST / FITC-alphaIIb peptide fluorescence polarization; series mostly up to 114 µM
Sequence (Q99828 whole entry, looked up): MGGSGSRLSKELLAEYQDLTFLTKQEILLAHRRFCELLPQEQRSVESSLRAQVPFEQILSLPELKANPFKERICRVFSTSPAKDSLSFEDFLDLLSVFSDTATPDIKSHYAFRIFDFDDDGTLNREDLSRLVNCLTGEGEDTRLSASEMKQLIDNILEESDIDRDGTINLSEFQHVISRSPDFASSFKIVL
Procedure, shortened: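 In this qHTS validation, the LOPAC set (up to 114 uM) was tested for blocking CIB1 binding to a fluorescein-tagged alphaIIb peptide, with FP detection at 480/540 nm.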

Structure (SMILES)	outcome
C[C@@H](c1ncncc1F)[C@](O)(Cn1cncn1)c1ccc(F)cc1F	inactive
COc1ccc2cc([C@H](C)C(=O)O)ccc2c1	inactive
Cc1cccc(C#Cc2ccccc2)n1	inactive
CCOC(=O)C1=C(O)C(=O)N(Cc2ccccc2)C1	inactive
O=C(CCc1ccc(O)cc1)c1c(O)cc(O)cc1O	inactive
CCN(CC)C(=S)SSC(=S)N(CC)CC	inactive
COc1cc2c(cc1OC)C1CC(=O)C(CC(C)C)CN1CC2 (centres undefined)	inactive
Nc1nc(N)c(N=O)c(OCC2CCCCC2)n1	inactive
O=c1c(O)c(-c2cc(O)c(O)c(O)c2)oc2cc(O)cc(O)c12	inactive
NC(=NCc1ccccc1)NC(=O)c1nc(Cl)c(N)nc1N	inactive
NCCCCNCCCN	inactive
COc1ccccc1N1CCN(CCN(C(=O)C2CCCCC2)c2ccccn2)CC1	inactive
CC1(C)NC(=O)N(c2ccc([N+](=O)[O-])c(C(F)(F)F)c2)C1=O	inactive
Oc1ccc(-c2nc(-c3ccc(F)cc3)c(-c3ccncc3)[nH]2)cc1	inactive
O=Nc1c(-c2c(O)[nH]c3cc(Br)ccc23)[nH]c2ccccc12	inactive
O=C(c1ccccc1)c1ccc2n1CCC2C(=O)O (centres undefined)	inactive

Structure (SMILES)	outcome
c1cnc2cc3c(cc2n1)C1CNCC3C1	inactive
CN(C)CCCC1(c2ccc(F)cc2)OCc2cc(C#N)ccc21 (centres undefined)	inactive
C[C@H](Cc1ccc(O)c(O)c1)[C@@H](C)Cc1ccc(O)c(O)c1	inactive
CC(=O)N1CCN(c2ccc(OC[C@H]3CO[C@](Cn4ccnc4)(c4ccc(Cl)cc4Cl)O3)cc2)CC1	inactive
O=C(O)c1cccnc1Nc1cccc(C(F)(F)F)c1	inactive
CN(C)C(=O)[C@H](O)[C@H](Cc1ccccc1)NC(=O)c1cc2cc(Cl)ccc2[nH]1	inactive
Cc1cccc(-c2[nH]ncc2-c2ccc3ncccc3n2)n1	inactive
Cc1cc(Cl)ccc1OCCCC(=O)NO	inactive
C[C@@H](N)C1CCC(C(=O)Nc2ccncc2)CC1 (some centres undefined)	inactive
NNc1nncc2ccccc12	inactive
CNC[C@H](O)c1ccc(O)c(O)c1	inactive
CC1(C)C(=O)N(CCN2CCC(C(=O)c3ccc(F)cc3)CC2)c2ccccc21	inactive
Clc1ccc2c(N3CCN(CCCN4CCN(c5ccnc6cc(Cl)ccc56)CC4)CC3)ccnc2c1	inactive
CCOC(=O)C(C)Oc1cccc2c(=O)n(CC(=O)Nc3ccc4c(c3)OCCO4)ccc12 (centres undefined)	inactive
Nc1nc(OCc2ccccc2)c2[nH]cnc2n1	inactive
Cc1c(OCC(F)(F)F)ccnc1CS(=O)c1nc2ccccc2[nH]1 (centres undefined)	inactive

target: Calcium and integrin-binding protein 1 (Homo sapiens) (UniProt Q99828); assay: Primary qHTS for Identification of Calcium Integrin Binding Protein 1 (CIB1) Competitor (AID 1508620); settings: CIB1-GST / FITC-alphaIIb peptide fluorescence polarization; series mostly up to 57.7 µM; also: potency is read from the fitted curve at half-maximal effect
Procedure, shortened: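 Fluorescence polarization competition: CIB1-GST (1 uM final) preincubated with compound 15 min at room temperature, then FITC-labeled alphaIIb peptide (100 nM final) added for another 15 min. Polarization read at Ex 480/Em 540.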

Structure (SMILES)	Potency
C[C@@H](c1ncncc1F)[C@](O)(Cn1cncn1)c1ccc(F)cc1F	inactive
COc1ccc2cc([C@H](C)C(=O)O)ccc2c1	inactive
CC(C)[N+]1(C)[C@@H]2CC[C@H]1CC(OC(=O)C(CO)c1ccccc1)C2 (some centres undefined)	inactive
Cc1cccc(C#Cc2ccccc2)n1	inactive
CCOC(=O)C1=C(O)C(=O)N(Cc2ccccc2)C1	inactive
O=C(CCc1ccc(O)cc1)c1c(O)cc(O)cc1O	inactive
CCN(CC)C(=S)SSC(=S)N(CC)CC	44.7 µM (active)
COc1cc2c(cc1OC)C1CC(=O)C(CC(C)C)CN1CC2 (centres undefined)	inactive
Nc1nc(N)c(N=O)c(OCC2CCCCC2)n1	inactive
O=c1cc(N2CCOCC2)oc2c(-c3ccccc3)cccc12	inactive
O=c1c(O)c(-c2cc(O)c(O)c(O)c2)oc2cc(O)cc(O)c12	inactive
CC(C)(S)[C@@H](N)C(=O)O	inactive
NC(=NCc1ccccc1)NC(=O)c1nc(Cl)c(N)nc1N	inactive
NCCCCNCCCN	inactive
COc1ccccc1N1CCN(CCN(C(=O)C2CCCCC2)c2ccccn2)CC1	inactive
CC1(C)NC(=O)N(c2ccc([N+](=O)[O-])c(C(F)(F)F)c2)C1=O	inactive
Oc1ccc(-c2nc(-c3ccc(F)cc3)c(-c3ccncc3)[nH]2)cc1	inactive
O=Nc1c(-c2c(O)[nH]c3cc(Br)ccc23)[nH]c2ccccc12	inactive
O=C(c1ccccc1)c1ccc2n1CCC2C(=O)O (centres undefined)	inactive

Structure (SMILES)	Potency
c1cnc2cc3c(cc2n1)C1CNCC3C1	inactive
O=C(CS(=O)Cc1ccco1)NCC=CCOc1cc(CN2CCCCC2)ccn1 (centres undefined)	inactive
O=C(O)c1cc(=O)c2c(OCC(O)COc3cccc4oc(C(=O)O)cc(=O)c34)cccc2o1	inactive
CN(C)CCCC1(c2ccc(F)cc2)OCc2cc(C#N)ccc21 (centres undefined)	inactive
CC(=O)N1CCN(c2ccc(OC[C@H]3CO[C@](Cn4ccnc4)(c4ccc(Cl)cc4Cl)O3)cc2)CC1	inactive
O=C(O)c1cccnc1Nc1cccc(C(F)(F)F)c1	inactive
CN(C)C(=O)[C@H](O)[C@H](Cc1ccccc1)NC(=O)c1cc2cc(Cl)ccc2[nH]1	inactive
Cc1cccc(-c2[nH]ncc2-c2ccc3ncccc3n2)n1	inactive
Cc1cc(Cl)ccc1OCCCC(=O)NO	inactive
C[C@@H](N)C1CCC(C(=O)Nc2ccncc2)CC1 (some centres undefined)	inactive
O=C1c2c(O)cc(O)cc2OC(c2ccc(O)c(O)c2)C1O (centres undefined)	inactive
NNc1nncc2ccccc12	inactive
CNC[C@H](O)c1ccc(O)c(O)c1	inactive
CC1(C)C(=O)N(CCN2CCC(C(=O)c3ccc(F)cc3)CC2)c2ccccc21	inactive
Clc1ccc2c(N3CCN(CCCN4CCN(c5ccnc6cc(Cl)ccc56)CC4)CC3)ccnc2c1	inactive
CCOC(=O)C(C)Oc1cccc2c(=O)n(CC(=O)Nc3ccc4c(c3)OCCO4)ccc12 (centres undefined)	inactive
Nc1nc(OCc2ccccc2)c2[nH]cnc2n1	inactive
Cc1c(OCC(F)(F)F)ccnc1CS(=O)c1nc2ccccc2[nH]1 (centres undefined)	inactive
